DAX1 inh-1: inhibitors of human orphan nuclear receptor DAX1 (NR0B1) | HEK293 Gal4-DAX1 luciferase reporter, luminescence | P51843 | hit rate 0.99% among 340,000 | inhibition, % at 6.75 µM;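 active = inhibition above the mean over all tested compounds plus 3 SD, cut at about 4.2% in these data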;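 note: 0% = DAX1-transfected cells with DMSO and 100% = empty-vector control cells with DMSO; inhibition shows as a rise in luminescence from relieved DAX1 repression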
Target sequence (P51843 207-470 limits assumed): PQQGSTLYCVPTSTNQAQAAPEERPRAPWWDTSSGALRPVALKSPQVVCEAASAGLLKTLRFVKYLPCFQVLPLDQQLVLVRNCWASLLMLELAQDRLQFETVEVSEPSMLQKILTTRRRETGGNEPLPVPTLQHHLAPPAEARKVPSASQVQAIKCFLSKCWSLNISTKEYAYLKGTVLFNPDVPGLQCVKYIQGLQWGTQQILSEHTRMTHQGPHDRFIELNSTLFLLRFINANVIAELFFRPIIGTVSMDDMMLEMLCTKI
AHR act: human AHR activation; P35869; AHR-responsive luciferase reporter cells, luminescence; activation, % at 5 µM; hit rate 2.5% among 320,000; AID 2796; in the data active = activation above about 47%;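 note: 0% = vehicle wells and 100% = reference agonist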
ssDAF12 agonist: S. stercoralis DAF-12 activation, primary screen; AID 652126; activation, % at 6.8 µM; HEK293 ssDAF-12/GRIP1 lit1-tk-luc reporter, luminescence; % of 3 µM dafachronic acid response; hit rate 1% among 370,000;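 active = activation above the mean over all tested compounds plus 3 SD, cut at about 0.9% in these data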;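 note: 0% = DMSO-only wells and 100% = 3 µM delta7-dafachronic acid wells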
hgDAF12 agonist: activates the H. glycines DAF-12 receptor ligand-binding domain; HEK293 GAL4-hgDAF12 UAS-luciferase reporter, agonist luminescence; normalized to butyrate control; activation, % at 6.8 µM; hit rate 1.8% among 370,000; AID 687014;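 active = activation above a cutoff set at the mean of all screened compounds plus 3 SD, cut at about 10% in these data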;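 note: 0% = DMSO wells and 100% = sodium butyrate wells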
DAX1 inh-2: inhibitors of DAX1 repression of SF-1 activated StAR promoter. HEK293T StAR-luciferase reporter, SF-1/DAX-1 repression relief. inhibition, % at 6.8 µM. hit rate 1.1% among 370,000;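 active = inhibition above the mean over all tested compounds plus 3 SD, cut at about 3.6% in these data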;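 note: 0% = DAX-1 cells with DMSO and 100% = cells lacking DAX-1 with DMSO; higher inhibition means more luminescence from relief of DAX-1 repression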
hcDAF12 agonist: H. contortus DAF-12 activation, primary screen | HEK293 hcDAF-12 lit1-tk-luc reporter, luminescence; 0% DMSO, 100% Δ7-dafachronic acid | activation, % at 6.8 µM | hit rate 1.4% among 370,000;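 active = activation above the mean of all tested compounds plus 3 SD, cut at about 5.5% in these data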;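 note: 100% = response to 3 µM Δ7-dafachronic acid high control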
LXR ag: counter-screen for hcDAF-12 agonists: agonists of human LXR-beta | AID 743027 | shares compounds with hcDAF12 agonist | HEK293 Gal4-LXR tk-luc reporter, luminescence, 24 h; normalized: DMSO 0%, positive control 100% | 3,400 tested, under 10 active | activation, % at 6.8 µM;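 active = mean percent activation of the reporter above a cutoff set as the average over tested compounds plus their standard deviation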
Target sequence (P55055 whole entry, looked up, the tested form may be a part): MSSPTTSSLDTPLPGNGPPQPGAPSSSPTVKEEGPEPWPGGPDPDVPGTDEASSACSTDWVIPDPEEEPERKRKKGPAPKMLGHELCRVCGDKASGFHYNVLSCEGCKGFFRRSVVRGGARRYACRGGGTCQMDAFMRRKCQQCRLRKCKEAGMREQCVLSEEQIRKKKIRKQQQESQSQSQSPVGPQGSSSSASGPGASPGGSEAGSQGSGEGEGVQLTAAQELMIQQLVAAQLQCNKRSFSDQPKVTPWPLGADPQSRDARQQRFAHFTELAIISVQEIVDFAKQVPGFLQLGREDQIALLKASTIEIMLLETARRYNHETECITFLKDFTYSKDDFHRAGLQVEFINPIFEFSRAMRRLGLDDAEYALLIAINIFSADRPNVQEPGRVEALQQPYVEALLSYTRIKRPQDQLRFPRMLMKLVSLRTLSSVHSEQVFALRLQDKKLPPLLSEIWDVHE
hcDAF12 ag: hcDAF-12 agonism, confirmation assay; shares compounds with hcDAF12 agonist; HEK293 hcDAF-12 lit1-tk-luc reporter, luminescence; % of Δ7-dafachronic acid response; activation, % at 6.8 µM; hit rate 61% among 3,400; AID 743032;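 active = mean activation across triplicate tests above the threshold derived from the earlier primary screen, cut at about 5.5% in these data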;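 note: 0% = DMSO only wells and 100% = 3 µM Δ7-dafachronic acid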
Starred values were filed as active, the others as inactive; nt = no result given. Hits are enriched below; roughly 5.7% of the tested compounds scored in any of these assays.

SMILES	DAX1 inh-1	AHR act	ssDAF12 agonist	hgDAF12 agonist	DAX1 inh-2	hcDAF12 agonist	LXR ag	hcDAF12 ag
Nn1c(-c2cccs2)nc2sc3c(c2c1=O)CCCC3	4.0	58.1*	2.0*	12.4*	1.2	21.2*	1.4	11.4*
CN(C)[C@H]1CCN(c2ccc3c(c2)OCCCN(C2CC2)S3(=O)=O)C1	nt	nt	0.4	0.5	-0.7	-0.6	nt	nt
O=C(COC(=O)CCNS(=O)(=O)c1ccc(Cl)cc1)Nc1ccccc1OC(F)F	-1.1	nt	-1.4	1.9	-1.0	-1.7	nt	nt
CC(=O)Oc1ccc(C(=O)[C@H]2[C@H]3C(=O)N(c4ccccc4)C(=O)[C@H]3[C@@H]3C=CC=NN32)cc1	3.2	14.3	-0.5	1.9	0.3	8.1*	0.0	4.9
Cc1ccc(C2NC(=O)c3c(sc(C)c3C)N2)c(O)c1 (stereo not given)	1.1	49.1*	1.0*	8.6	1.7	9.0*	0.3	8.4*
Cc1ccsc1/C=C1\CCc2ccccc2C1=O	-3.1	49.9*	1.4*	9.6	3.4	12.1*	1.6	14.0*
Cc1cccc2nc(COc3ccc(-c4ccccc4)cc3)cn12	nt	-7.3	nt	nt	nt	nt	nt	nt
Nc1nn(-c2ccccc2)c(N)c1N=Nc1ccc2c(c1)OCO2	-1.0	-2.1	0.4	20.2*	1.7	8.4*	1.5	6.5*
O=C(c1ccco1)N1CCN(c2c(-c3ccccc3)c3cc(Cl)ccc3[nH]c2=O)CC1	-0.8	5.3	-1.2	-2.3	0.0	-2.1	nt	nt
Nc1[nH]c(C(=O)c2ccccc2)c(-c2ccccc2Br)c1C(=O)c1cccs1	nt	nt	-1.2	3.5	1.0	0.3	nt	nt
CC(C)=NOC(=O)c1ccc(-c2ccccc2)cc1	0.6	-0.8	-0.9	0.7	0.2	0.2	nt	nt
Cc1cc2[nH]c3c(c[n+](C)c4ccccc34)c2cc1C	-0.1	5.6	1.0*	6.3	-0.7	14.4*	1.7	10.2*
COc1ccc(C(C#N)N2N=C(c3ccccc3)CC2c2ccccc2)cc1OC (stereo not given)	2.3	32.1	0.1	7.0	2.1	8.7*	0.1	1.9
O=C(CN1CCSCC1)N/N=C/c1cccc(Cl)c1	0.5	5.9	-1.2	1.4	-0.6	-0.2	nt	nt
CC(C)c1[nH]nc2c1C(c1ccc(F)cc1)N(Cc1ccccc1)C2=O (stereo not given)	nt	nt	-1.1	-0.2	0.2	-1.4	nt	nt
O=C(COC(=O)c1n[nH]c2ccccc12)Nc1ccccc1F	2.4	27.0	1.8*	7.5	1.6	6.8*	0.6	8.2*
CCCOc1ccc(CN(CCO)CCO)cc1[N+](=O)[O-]	0.9	23.1	0.1	1.9	0.7	7.3*	-0.3	3.9
N/C(=N\OC(=O)c1ccccc1Cl)c1ccc(Cl)cc1	1.9	57.3*	1.5*	9.1	1.6	9.1*	1.4	14.7*
CN(C)c1ccc(/C=c2/sc3n(c2=O)NC2(c4ccccc4)N(C)C(=O)N(C)C2(c2ccccc2)N=3)cc1 (stereo not given)	nt	5.1	nt	nt	nt	nt	nt	nt
COc1ccc(CN(C)C(=O)C2CCN(S(=O)(=O)c3cccs3)CC2)cc1F	0.2	-1.3	-1.0	-0.5	0.2	-2.7	nt	nt
Cc1onc(-c2c(F)cccc2Cl)c1C(=O)Nc1cc2cc([N+](=O)[O-])ccc2oc1=O	nt	nt	-0.9	-5.5	-0.2	2.0	nt	nt
CC(NS(=O)(=O)c1ccc(Br)s1)c1ccccc1 (stereo not given)	0.1	1.1	-0.7	0.1	0.8	0.5	nt	nt
O=C(O)c1cccc(N/N=C/c2sc(N3CCOCC3)nc2-c2ccccc2)c1	-0.5	8.1	-0.6	8.9	1.1	7.5*	0.5	3.4
CCCCN(C(=O)C1CCN(C(=O)c2ccccc2C)CC1)c1c(N)n(CC(C)C)c(=O)[nH]c1=O	-0.2	nt	-1.1	-1.3	0.5	-0.2	nt	nt
Cc1ccc(-c2nnc(-c3ccccc3)o2)cc1Br	0.5	-4.7	-0.9	4.5	1.6	-0.1	nt	nt
SMILES	DAX1 inh-1	AHR act	ssDAF12 agonist	hgDAF12 agonist	DAX1 inh-2	hcDAF12 agonist	LXR ag	hcDAF12 ag
CN(CC(=O)N1CCOCC1)C(=O)CSc1nc2ccccc2s1	0.6	11.5	0.1	2.8	-0.3	1.9	nt	nt
CCN(Cc1nc2ccccc2c(=O)[nH]1)Cc1cc(=O)oc2cc(OC)ccc12	0.3	0.6	-0.7	-3.7	-0.6	-0.4	nt	nt
C=C1CC(C(=O)N/N=C/c2ccccc2)C1	1.7	24.7	-0.7	0.1	0.1	-1.6	nt	nt
COc1ccccc1Cc1c(-c2ccccc2)nc2c3ccccc3ccn12	nt	nt	1.4*	7.8	1.0	6.6*	0.0	6.0*
N=c1oc2cc(O)ccc2cc1C(=O)Nc1nc2ccccc2s1	3.1	15.9	-0.9	1.0	0.7	7.2*	1.7	11.1*
CCCCOC(=O)c1ccc(NC(=O)CSC2=Nc3ccccc3C3CC=NN23)cc1 (stereo not given)	2.7	13.7	-0.9	3.7	-0.3	3.3	nt	nt
CCCC(=O)OC[C@H]1CN(C2CCCC2)S(=O)(=O)c2c(Oc3ccc(F)cc3OC)cccc2O1	nt	nt	-1.1	-0.9	-0.5	-0.7	nt	nt
CC/C(=N\NC(=O)C1CCCC1)c1cccc(Br)c1	2.1	nt	1.8*	7.1	1.7	6.8*	0.0	3.4
CC(=O)c1sc(Nc2cccc3ccccc23)nc1C	0.6	6.5	-0.7	3.1	0.1	-0.8	nt	nt
O=C(O)c1cccc(N/N=C/c2cccc3ccccc23)c1	-2.7	0.5	0.0	13.1*	0.9	7.5*	2.5	11.3*
Cc1ccc(NC(=O)c2ccc(NCCN)c([N+](=O)[O-])c2)cc1	-1.5	45.2	0.3	2.1	1.1	7.1*	-0.3	3.5
CCOC(=O)C1CCN(C(=O)CSc2ccccc2Cl)CC1	0.4	-0.9	-1.0	-1.0	-0.3	-1.4	nt	nt
Nc1sc(-c2ccccc2)cc1C(=O)NCCN1CCOCC1	nt	nt	0.0	-0.6	-0.6	-0.6	nt	nt
CCC(C)Sc1ccc([C@H]2N[C@@](C)(C(=O)OC)[C@H]3C(=O)N(CC)C(=O)[C@@H]23)cc1 (stereo not given in full)	0.4	0.5	-1.6	0.9	-0.1	-2.2	nt	nt
COc1ccc(S[C@]2(C(=O)N3CCCC3)CC(=O)N(C(=O)Nc3ccc(C)c(Cl)c3)[C@@H]2c2ccc(OC)cc2)cc1	nt	nt	-1.0	-1.2	-0.1	-1.1	nt	nt
CC(C)=N/N=C(/c1ccc([N+](=O)[O-])cc1)C12CN3CN(CN(C3)C1)C2	-0.2	1.2	-1.4	-0.8	-0.2	6.9*	-0.3	-0.2
Cc1ccc(C(=O)NC2CCN(S(=O)(=O)c3ccccc3F)CC2)cc1	-1.5	2.5	-2.3	0.3	-0.5	-1.3	nt	nt
